KCNQ2 enhance = KCNQ2 (rat) channel potentiation; O88943; CHO-K1 KCNQ2, FluxOR thallium flux fluorescence; stronger effect = higher value; B-score at 10 µM; 0.54% of 310,000 active; AID 2239;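 active = fluorescence ratio B-score at least 3 SD of library B-scores, with initial fluorescence B-score within 3 of them, cut at about 5.3 in these data; same plate scores as AID 2156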;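 note: B-score of peak minus minimum over baseline fluorescence ratio after K+ and Tl+ stimulus; positive B-score means potentiation of KCNQ2 with more thallium influx and brighter signal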
KCNQ2 inh = inhibitors of rat KCNQ2 potassium channel | 1.1% of 310,000 active | CHO-K1 KCNQ2, FluxOR thallium flux, 20 min; stronger effect = lower value | B-score at 10 µM | O88943;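 active = fluorescence ratio B-score at most minus 3 library SDs, with starting brightness B-score within 2 library SDs, cut at about -5.5 in these data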
Kir21 conf inh = confirmation of mouse Kir2.1 potassium channel inhibitors; shares compounds with KCNQ2 enhance; Kir2.1-expressing cells, FluxOR thallium flux fluorescence; stronger effect = lower value; Tl flux remaining, % of negative control (stronger effect = lower value), % at 10 µM; 41% of 2,300 active; AID 2032;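 active = Primary-screen hit whose thallium flux fell at least 3 control SD below untreated wells in both duplicates, with normal baseline fluorescence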;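 note: 0% = blank wells without stimulus and 100% = stimulated no-compound controls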
HEK293 ctr = counter-screen for Kir2.1 inhibitors: effect in parental HEK293 cells; FluxOR signal as % of negative control (100 = no effect), % at 10 µM; FluxOR thallium flux fluorescence; 0% = unstimulated blank wells; shares compounds with KCNQ2 enhance; AID 2105; 19% of 2,300 active;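 active = dye signal at least 3 control SD above or below untreated wells in both duplicates, raw fluorescence within 3, either direction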;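 note: percent is based on the flux ratio of peak minus minimum fluorescence over baseline F0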
CHO-K1 Tl ctr = counter-screen for KCNQ2 potentiators: effect in parental CHO-K1 cells | shares compounds with KCNQ2 enhance | FluxOR thallium flux fluorescence; zero = vehicle mean+3SD, 100% = vehicle-minus-blank window | activity increase over 3SD of controls, % at 10 µM | 43% of 1,200 active | AID 2282;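 active = signal rise of at least 3 SD above the untreated control mean, in both duplicate wells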;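 note: counter screen of KCNQ2 potentiator hits so any rise reflects channel-independent effects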
KCNQ1 sel pot = selectivity of KCNQ2 potentiators: effect on human KCNQ1; shares compounds with KCNQ2 enhance; activation over 3SD threshold, % at 10 µM; 28% of 1,200 active; CHO KCNQ1 stable, FluxOR thallium flux fluorescence; beyond 3SD, as % of vehicle-control signal; AID 2283;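 active = fluorescence ratio rise of at least 3 SD of vehicle wells above their mean, in both replicate wells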;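 note: 0% = vehicle mean plus 3 SD and 100% = vehicle minus unstimulated blank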
Target sequence (P51787 whole entry, looked up): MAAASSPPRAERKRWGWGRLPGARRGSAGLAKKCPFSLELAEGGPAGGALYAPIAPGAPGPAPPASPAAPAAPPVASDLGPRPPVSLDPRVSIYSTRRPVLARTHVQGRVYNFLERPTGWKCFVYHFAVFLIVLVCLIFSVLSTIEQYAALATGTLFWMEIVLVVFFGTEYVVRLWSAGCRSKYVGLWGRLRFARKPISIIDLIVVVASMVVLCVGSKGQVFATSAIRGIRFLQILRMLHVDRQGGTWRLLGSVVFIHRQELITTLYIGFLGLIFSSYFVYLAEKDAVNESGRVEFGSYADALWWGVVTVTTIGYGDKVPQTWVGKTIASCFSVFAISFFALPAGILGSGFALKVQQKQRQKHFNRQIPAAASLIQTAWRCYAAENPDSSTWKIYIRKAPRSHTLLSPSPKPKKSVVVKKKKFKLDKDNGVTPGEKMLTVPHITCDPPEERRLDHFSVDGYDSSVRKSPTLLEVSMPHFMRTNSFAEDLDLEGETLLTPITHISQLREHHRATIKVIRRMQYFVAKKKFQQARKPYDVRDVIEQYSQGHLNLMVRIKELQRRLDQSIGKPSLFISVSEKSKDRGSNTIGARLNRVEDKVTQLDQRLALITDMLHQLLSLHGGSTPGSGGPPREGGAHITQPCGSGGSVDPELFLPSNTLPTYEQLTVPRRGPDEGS
KCNQ2 pot conf = confirmation of rat KCNQ2 potassium channel potentiators; 68% of 1,200 active; CHO-KCNQ2 cells, FluxOR thallium flux fluorescence; AID 2287; shares compounds with KCNQ2 enhance; potentiation, less the hit threshold, % at 10 µM;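 active = fluorescence ratio rising 3 SD or more over the vehicle control mean in both replicates, plus primary screen hit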;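 note: peak minus minimum thallium fluorescence divided by baseline after K/Tl stimulus; 0% = vehicle mean plus 3 SD and 100% = vehicle minus unstimulated blank difference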
Kir21 spec = tests whether KCNQ2 potentiators also affect mouse Kir2.1 | shares compounds with KCNQ2 enhance | HEK293 Kir2.1, FluxOR thallium flux fluorescence | activity over 3SD threshold, % at 10 µM | 2% of 1,200 active | AID 2345;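 active = fluorescence ratio rise of at least 3 SD above the vehicle-control mean, seen in both replicates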;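 note: 0% = vehicle mean plus 3 SD and 100% = vehicle minus no-stimulus blank window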
KCNQ2 W236L pot = KCNQ2 potentiators acting on retigabine-insensitive rat KCNQ2 W236L mutant; AID 2558; 10% of 940 active; current increase over 3SD of negative controls (%), stronger effect = higher value, % at 25 µM; shares compounds with KCNQ2 enhance; CHO KCNQ2-W236L, automated patch clamp current;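 active = current increase at least 3 SD of the untreated controls above them in both duplicate recordings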
* hit, by the source's call; i = inactive; x = not tested or not shown. Only some compounds are listed: those with a hit (about 1.6% of all), similar ones and a draw of the others.

SMILES	KCNQ2 enhance	KCNQ2 inh	Kir21 conf inh	HEK293 ctr	others
O=C(CCSc1ccccn1)Nc1ccc(Br)cc1	x	i	x	x
CCN(c1ccccc1)S(=O)(=O)c1ccc(F)cc1	x	i	54%*	i
CCOCCCNC(=O)Cc1ccc(-n2c(CC)nc3cccnc32)cc1	0.02	i	x	x
CCC(=O)N(CCC(Cc1ccccc1)c1ccco1)Cc1ccco1 (configuration not stated)	x	i	54%*	i
O=C(c1cc(F)ccc1F)C1CCCN(C(=O)c2ccco2)C1 (configuration not stated)	1.6	i	x	x
Cn1nc(C(F)(F)F)c2cc(NC(=O)OCc3ccc(C(C)(C)C)cc3)sc21	6.3*	i	i	i	CHO-K1 Tl ctr=38*;KCNQ1 sel pot=-7;KCNQ2 pot conf=-16;Kir21 spec=-34
COCCCNc1nc2c(c(=O)n(Cc3ccc(Cl)cc3)c(=O)n2C)n1C	2	i	x	x
Cc1nc(N)nc(N)c1CCCc1ccc(Cl)c(Cl)c1	x	i	37%*	68%*
CC(C)=CCC/C(C)=C/CC(C)(C)CNCCN1CCNCC1	x	i	i	i
CCC1CCCCN1C(=S)NC(=O)c1cccc([N+](=O)[O-])c1 (configuration not stated)	4.1	i	i	348%*
CCOC(=O)C1CCN(Cc2cccc(OCc3ccccc3)c2)CC1	x	i	20%*	i
COc1ccc(S(=O)(=O)N2CCC(c3cc(-c4cccc5ccccc45)n[nH]3)CC2)cc1	x	i	x	x
N#Cc1c(NCCN)nc(-c2ccco2)c2c1CCCC2	x	i	x	x
COc1cc(NC(=S)Nc2cccnc2)cc(OC)c1OC	1.1	i	x	x
O=C1C(Oc2ccccc2)C(c2cccs2)N1Cc1ccc2c(c1)OCO2 (configuration not stated)	0.4	i	x	x
O=C(CC12CC3CC(CC(C3)C1)C2)NC(Cc1ccccc1)C(=O)O (configuration not stated)	0.32	i	x	x
CCN(CC)CCCNC(=O)Cn1cc2c(n1)CCC(C)C2 (configuration not stated)	0.34	i	x	x
CC1=NN(C(=O)COc2cc(C)ccc2C(C)C)C(O)(c2ccccc2)C1 (configuration not stated)	x	i	x	x
O=C(Cc1cccs1)NC(c1ccccc1)c1ccccc1	x	i	x	x
O=C(CN1C(=O)C2CCCCC2C1=O)OCn1nnc2ccccc2c1=O (configuration not stated)	x	i	x	x
Cc1ccc(-c2cc(-c3n[nH]c(=S)o3)c3ccccc3n2)cc1	14*	i	i	486%*	CHO-K1 Tl ctr=47*;KCNQ1 sel pot=-12;KCNQ2 pot conf=168*;Kir21 spec=-6;KCNQ2 W236L pot=i
COc1cc(C2C(C(=O)c3ccco3)=C(O)C(=O)N2c2cc(C)on2)cc(Br)c1O (configuration not stated)	0.46	i	x	x
Cc1cc(Br)ccc1SCC(=O)OCC(=O)N1CCN(C(=O)c2ccco2)CC1	x	i	x	x
Cc1ccc(CNC(=O)COC(=O)C2CCN(S(=O)(=O)c3cccs3)CC2)cc1	x	i	x	x
CCc1ccc(OCCCC(=O)NCc2ccco2)cc1	0.58	i	x	x
SMILES	KCNQ2 enhance	KCNQ2 inh	Kir21 conf inh	HEK293 ctr	others
O=C(NNC(=S)Nc1ccccc1C(F)(F)F)c1cccnc1	x	i	x	x
O=C(NC(=S)Nc1nc(-c2ccc(Br)cc2)cs1)c1ccco1	5.1	i	x	x
CCCCCCCCn1cnc2c(N)c(C)c(C)cc21	1.9	i	x	x
O=C1ON=C(c2ccccc2)/C1=C/c1ccc(O)cc1	x	i	i	i
COc1ccc(C(=O)CN2Cc3ccccc3C2=N)cc1	0.08	i	24%*	i
Cc1cccc(N2C(=O)c3ccc(C(=O)Nc4ccccn4)cc3C2=O)c1	0.05	i	x	x
Cc1ccc(S(=O)(=O)NCCC(=O)N2CCC(Cc3ccccc3)CC2)cc1	5.3*	i	i	i	CHO-K1 Tl ctr=13*;KCNQ1 sel pot=-22;KCNQ2 pot conf=-19;Kir21 spec=-35;KCNQ2 W236L pot=i
Cc1cc(C)c(NC(=O)Nc2ccccc2C)c(Cl)c1	0.11	i	x	x
CC(Sc1ccccc1)C(=O)N(CCC#N)Cc1cccnc1 (configuration not stated)	x	i	x	x
CC(C)=CCc1c(O)cc(O)c2c1OC(c1ccc(O)cc1)CC2=O (configuration not stated)	-7.8	-7.8*	62%*	i
O=C(c1ccccn1)N(Cc1ccco1)C1(C(=O)NC2CCCC2)CCCCC1	x	i	x	x
CCOC(=O)[C@@H]1[C@H]2COc3ccc(Br)cc3[C@@H]2N2C(=O)N(c3ccccc3)C(=O)[C@]12C	x	i	x	x
O=C(O)c1ccc(Nc2nc(-c3ccccc3)cs2)cc1	1.1	i	x	x
COc1ccccc1N1CCN(C(=O)c2ccc3[nH]c(C)c(C)c3c2)CC1	x	i	x	x
Cc1cccc(NC(=O)C2CC(O)CN2C(=O)Oc2ccccc2)c1 (configuration not stated)	0.47	i	x	x
CN(/N=C/c1ccc([N+](=O)[O-])o1)c1ccccc1	x	i	x	x
NC(=O)C1CCN(c2oc(-c3ccccc3)nc2S(=O)(=O)c2ccc(Br)cc2)CC1	2.5	i	x	x
N/C(=N\OC(=O)c1cccc2ccccc12)c1cccc([N+](=O)[O-])c1	0.82	i	x	x
N#Cc1ccc(CSCC(=O)NN=C2CCCC2)cc1	x	i	x	x
CCOC(=O)c1c(-c2ccccc2)csc1NC(=S)NC	7.8*	i	i	220%*	CHO-K1 Tl ctr=-4;KCNQ1 sel pot=-22;KCNQ2 pot conf=7.3*;Kir21 spec=-27;KCNQ2 W236L pot=i
Cn1c2ccccc2c(=O)c2cc(C#CC3(O)CCCCC3)ccc21	1.1	i	x	x
CCOC(=O)c1c(-c2ccccc2)csc1NC(=O)CCN1C(=O)c2ccccc2C1=O	x	i	x	x
COc1cc(OC)cc(C(=O)NNC(=O)C(=O)Nc2cc(OC)c(Cl)cc2OC)c1	9.3*	i	i	182%*	CHO-K1 Tl ctr=-2;KCNQ1 sel pot=-13;KCNQ2 pot conf=-4;Kir21 spec=-26;KCNQ2 W236L pot=i
CCOC(=O)C(=CNc1ccc(NC2=NCC(C)(C)S2)cc1)C(=O)OCC	x	i	58%*	i
COc1cccc(CC(=O)Nc2ccccc2N2CCCC2)c1	6.1*	i	50%*	i	CHO-K1 Tl ctr=-9;KCNQ1 sel pot=18*;KCNQ2 pot conf=17*;Kir21 spec=-92;KCNQ2 W236L pot=i
Cc1cccc(/C=N/NC(=O)c2cc(C)nc3ccccc23)n1	1	i	x	x
OCCN1CCN(c2ncnc3c2c(-c2ccccc2)cn3-c2ccc(Br)cc2)CC1	x	i	x	x

Assay outcomes from PubChem.
